The record followed here is PubChem BioAssay.

Structures are written as SMILES. The source made the active and inactive calls.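 How the source made its calls, unless noted: active means z-score of at least 1.8 in each of two replicates, scored against plate mean and spread of sample wells; inactive means the rest.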

Test system in one experiment: not listed separately
Briefly: survival rescue of mitochondrial mutant cells in low glucose, primary screen, MELAS cybrids, Rieske KO mouse fibroblasts, CellTiter-Glo (AID 1508586).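 Further: z relative to plate mean and SD of compound and empty wells.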 Conditions: Rieske KO mouse fibroblast survival, CellTiter-Glo 72 h.
As for `CC[C@H]1OC(=O)C[C@@H](O)[C@H](C)[C@@H](O[C@@H]2O[C@H](C)[C@@H](O[C@H]3CC(C)(O)[C@@H](O)[C@H](C)O3)[C@H](N(C)C)[C@H]2O)[C@@H](CC=O)C[C@@H](C)C(=O)/C=C/C(C)=C/[C@@H]1CO[C@@H]1O[C@H](C)[C@@H](O)[C@@H](OC)[C@H]1OC` (stereo partly specified), the z-score was -0.21.

Molecule `Nc1nc(CC(=O)Nc2ccc(CCNC[C@H](O)c3ccccc3)cc2)cs1` returned a z-score of 0.0504.

`C[N+]1(C)[C@@H]2CC(OC(=O)C(CO)c3ccccc3)C[C@H]1[C@@H]1O[C@@H]12` (stereo partly specified): the z-score came out at 0.781.

`CN1[C@@H]2CC[C@@H]1CC(OC(=O)C(CO)c1ccccc1)C2` (stereo partly specified): the z-score was -0.0663.

`CC(=O)OCC(=O)[C@@]1(O)CC[C@H]2[C@@H]3CCC4=CC(=O)CC[C@]4(C)C3(F)[C@@H](O)C[C@@]21C` (stereo partly specified): the z-score was -0.231.

Another experiment deals with NAD(+) hydrolase SARM1 (Homo sapiens) (UniProt Q6SZW1). In words: SARM1 TIR NADase inhibitors, cell lysate, NAD-Glo luminescence (AID 1508614;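 active means compound whose remaining NAD level is above about 45 nM, limit read from the data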). Conditions: SAM-TIR HEK293T lysate NADase, at 1 µM, stronger effect = higher value.
Sequence of NAD(+) hydrolase SARM1 (Homo sapiens) (Q6SZW1 whole entry, looked up): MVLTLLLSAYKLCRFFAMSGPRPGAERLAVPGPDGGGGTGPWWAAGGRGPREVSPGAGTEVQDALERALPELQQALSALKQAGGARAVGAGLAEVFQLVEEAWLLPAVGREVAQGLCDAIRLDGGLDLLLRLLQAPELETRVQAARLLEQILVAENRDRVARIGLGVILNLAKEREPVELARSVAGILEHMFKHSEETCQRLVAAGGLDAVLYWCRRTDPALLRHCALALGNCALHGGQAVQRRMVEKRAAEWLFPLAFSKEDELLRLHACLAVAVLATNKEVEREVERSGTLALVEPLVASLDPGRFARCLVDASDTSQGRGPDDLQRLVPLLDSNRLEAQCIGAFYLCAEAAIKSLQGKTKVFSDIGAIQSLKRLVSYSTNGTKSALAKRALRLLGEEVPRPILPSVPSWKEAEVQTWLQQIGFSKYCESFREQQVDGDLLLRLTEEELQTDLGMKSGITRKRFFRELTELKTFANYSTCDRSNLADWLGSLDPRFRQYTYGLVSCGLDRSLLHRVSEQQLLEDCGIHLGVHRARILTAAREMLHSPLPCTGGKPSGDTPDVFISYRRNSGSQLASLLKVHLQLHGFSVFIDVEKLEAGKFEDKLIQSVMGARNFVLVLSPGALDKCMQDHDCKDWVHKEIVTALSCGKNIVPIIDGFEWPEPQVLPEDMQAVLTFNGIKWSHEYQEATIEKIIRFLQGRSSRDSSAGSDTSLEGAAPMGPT
For `Nc1nc(NC2CC2)c2ncn([C@H]3C=C[C@@H](CO)C3)c2n1`, the remaining NAD was 10 nM (inactive).

For `CO/N=C(\C(=O)N[C@@H]1C(=O)N2C(C(=O)OC(C)OC(C)=O)=C(COC(N)=O)CS[C@H]12)c1ccco1` (stereo partly specified), the remaining NAD is 10 nM (inactive).

In the case of `C/C=C/C1=C(C(=O)O)N2C(=O)[C@@H](NC(=O)[C@H](N)c3ccc(O)cc3)[C@H]2SC1`, the remaining NAD is 10 nM (inactive).

As to `Cc1cc(=O)c(C(=O)N[C@@H](C(=O)N[C@@H]2C(=O)N3C(C(=O)O)=C(CSc4nnnn4C)CS[C@H]23)c2ccc(O)cc2)c[nH]1`, the remaining NAD was 10 nM (inactive).

Test system in the next experiment: not listed separately
Briefly: viability rescue of complex I mutant cybrids, primary screen, cell-based, galactose medium, ATP luminescence (AID 1645843).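 Further: positive z means more ATP and so rescue of galactose-driven cybrid death.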 The conditions noted are these: complex I mutant cybrid cells, 72 h, stronger effect = higher value.
In the case of `C=CCn1nc(C(=O)N2CCCC2)c2c1CCC(NCc1ccccc1OC(F)(F)F)C2` (stereo unspecified), the z-score was -0.3 (inactive).

Take `Cc1cc(-c2cc3c(n(C)c2=O)CCN(Cc2ccc(Sc4nncn4C)o2)C3)ccc1F`: the z-score was 0.445 (inactive).

On to `N#CC(=C(\N)Sc1ccccc1N)/C(C#N)=C(/N)Sc1ccccc1N`, for which the z-score was -1.33 (inactive).

As for `O=C(NCCN1CCOCC1)c1cc(-c2ccccc2)cc(S(=O)(=O)N2CCSCC2)c1`, the z-score is 1.53 (inactive).

In the case of `CCOC(=O)c1nn(Cc2ccccn2)c2c1CN(Cc1ccc(NC(C)=O)s1)CC2`, the z-score is 0.55 (inactive).

For `COC(=O)c1c(NC(=O)c2ccco2)c2cc(NC3CCOCC3)cnc2n1C`, the z-score was 0.7 (inactive).

In the case of `COC(=O)c1c(NC(C)=O)c2cc(NC3CCOCC3)cnc2n1CCc1ccc(OC)cc1`, the z-score is 0.445 (inactive).
